From PubChem
The list is not random: actives were taken first. Their share in the collection is about 17%.
TDP1 cell noCPT: qHTS for Inhibitors of human tyrosyl-DNA phosphodiesterase 1 (TDP1): qHTS in cells in absence of CPT | DT40 Tdp1-/- hTDP1 cells, no CPT, ATP luminescence, 48 h | AID 686978, 2013 | Potency, µM (series often up to 46.2 µM), for the others: at the highest dose activity change, negative = growth inhibition, actives largely listed as inhibitors | 15% of 420,000 active; also: % is scaled to controls: 0 for no effect and ±100 for the full control effect; nearly all actives have a fitted effect of over 55% in size
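Camptothecin absent (DMSO only). Human TDP1-complemented DT40 knockout cells, 400 cells/well, 37 °C for minimum 48 hr; ATP measured via CellTiter-Glo, 30 min dark incubation, luminescence.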
HepG2 tox: kills HepG2 cells in TGF-b inhibitor counter-screen; HepG2 CAGA-GFP viability, ATP luminescence, 18 h; Potency, µM (doses to about 46.1 µM), without a hit: top-dose activity change, negative = cytotoxicity, usual class: cytotoxic; 0.76% of 410,000 active; AID 588856
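CellTiter-Glo luminescence gave cytotoxicity after 18 hours at 37 degrees C. The cells were HepG2 CAGA-GFP in 1% FBS DMEM, stimulated with 500 pg/mL TGF-beta after compound addition. %Activity was normalised to no-cell wells (complete cell-killing) and DMSO (no toxicity), and curves were fitted and classified.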
TGFb inhibitor: inhibitors of TGF-b signaling. Potency, µM (series often up to 46.1 µM), for inactives: top-dose activity, negative = inhibition, hits mostly inhibitors. HepG2 CAGA-GFP TGF-b/SMAD3 reporter, GFP fluorescence, 18 h; TGF-beta stimulated, 500 pg/mL final. 1.2% of 410,000 active; also: % is scaled to controls: 0 for no effect and ±100 for the full control effect; nearly all actives have a fitted effect of over 65% in size
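Per well, imaged GFP fluorescence of HEPG2 CAGA-GFP cells gives the signal; cells get compound, then TGF-beta (500 pg/mL final), 18 h at 37 degrees C; %Activity versus -TGF-beta and +DMSO controls.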
HT1080 IDH1KD tx: toxicity to HT-1080 IDH1 knockdown cells (counter line); Potency, µM (top dose mostly 46.1 µM), for the others: at the highest dose activity, negative = toxicity, actives largely listed as cytotoxic; 2% of 360,000 active; HT-1080 IDH1 knockdown viability, ATP luminescence, 48 h;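 also: 0% = DMSO wells and -100% = cell-free medium wells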
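In this qHTS, HT-1080 cells depleted of IDH1 are exposed for 48 h at 37 °C to compound titrations. Toxicity is scored from CellTiter-Glo luminescence, with DMSO as full viability and medium alone as none.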
HT1080NT lethal: kills 2HG-producing HT-1080-NT fibrosarcoma cells; HT-1080-NT fibrosarcoma viability, CellTiter-Glo ATP luminescence, 48 h; Potency, µM (doses to about 46.1 µM), without a hit: at the highest dose activity, negative = less viability, most hits filed as cytotoxic; 1.6% of 360,000 active;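 also: NT is the 2HG producing partner of a matched IDH1 knockdown line; 0% = DMSO-treated cells and -100% = media-only wells without cells; nearly all actives have a fitted effect of over 55% in size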
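Luminescent CellTiter-Glo readout after 48 hours of compound exposure at 37 degrees C defined viability of HT-1080-NT cells. Activity was normalized to DMSO wells and cell-free media wells; concentration-response curves were fitted and assigned curve classes.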
DT40 TDP1 CPT: DT40-hTDP1 cell growth loss with CPT; chicken DT40 Tdp1-/-;hTDP1 cells + 20 nM CPT, ATP luminescence, 48 h; Potency, µM (titrated, usually from 46.2 µM), without a hit: at the top dose activity change, negative = growth inhibition, most hits filed as inhibitors; 12% of 420,000 active; AID 686979; also: % is scaled to controls: 0 for no effect and ±100 for the full control effect; nearly all actives have a fitted effect of over 55% in size
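Chicken DT40 Tdp1-/- cells stably complemented with human TDP1 were seeded at 400 cells/well in medium containing 20 nM camptothecin, exposed to pin-transferred compounds, and grown at 37 °C for at least 48 hr. Viability was read as ATP luminescence.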
Numbers without * were called inactive; u = inconclusive; x = not tested or not shown; [ ] = another dose, or the depositor's remark. Calls follow the shape of the dose curve; as a rule, active = well fitted curve in the direction sought with a large enough effect; inconclusive = small, poorly fitted or top-dose-only effect, or another doubt; inactive = no such curve, though single readings can be large; an effect the other way counts as inactive or inconclusive. Potency is read from the fitted curve at half-maximal effect.

SMILES	TDP1 cell noCPT	HepG2 tox	TGFb inhibitor	HT1080 IDH1KD tx	HT1080NT lethal	DT40 TDP1 CPT
COC(=O)[C@@]12C[C@@H](CC(=O)NCCc3ccccc3OC)C(=O)N(Cc3cccc4ccccc34)C1=CCC(C)(C)C2	u	x	x	-23%	u	u
COc1ccc(NS(=O)(=O)c2cc(C)ccc2OC)cc1OC	-14%	10%	-11%	-1%	0%	-15%
Cc1cc(N2CCN(C(=O)Oc3ccc([N+](=O)[O-])cc3)CC2)c2ccccc2n1	18µM*	x	x	u	u	u
COc1ccc(Cc2c(C)nc(N)nc2Cl)cc1	-8%	-17%	-4%	-9%	2%	u
COc1ccc(-n2c(SCC(=O)NCc3ccccc3)nc3ccsc3c2=O)cc1	u	-5%	-11%	x	x	u
CC1Cc2nc(SCC(=O)N3CCN(c4ccccc4)CC3)n(CCc3ccccc3)c(=O)c2S1 (stereo not drawn)	13µM*	-15%	-13%	3%	-26%	18µM*
N#Cc1ccc(/C=N/NC(=S)Nc2ccc(S(=O)(=O)N3CCOCC3)cc2)cc1	21µM*	7%	-5%	10%	5%	u
COc1cccc(CNC(=O)C2CCN(S(=O)(=O)N3CCC4(CC3)OCCO4)CC2)c1	-7%	3%	3%	1%	-1%	-2%
CC(=O)N1CCN(C(=S)NCCc2ccccc2)CC1	-21%	-7%	-1%	4%	15%	-14%
CC(C)CN(C(=O)C1CSC2(C)CCC(=O)N12)c1c(N)n(Cc2ccccc2)c(=O)[nH]c1=O (stereo not drawn)	7%	-7%	-5%	23%	17%	-15%
CCOc1ccc(C(=O)Nc2ccc(S(=O)(=O)N3C[C@@H]4C[C@@H](C3)c3cccc(=O)n3C4)cc2)cc1	12µM*	-9%	-12%	23µM*	u	21µM*
CCOC(=O)C1=CC[C@@H](c2ccccc2)N(S(=O)(=O)c2ccc(C)cc2)[C@H]1c1ccc(C#N)cc1	9.2µM*	-5%	u	3%	-1%	12µM*
N#Cc1ccc(N/N=C/c2cn(-c3ccccc3)nc2-c2ccccc2)c([N+](=O)[O-])c1	8.2µM*	-4%	3%	14%	7%	3.7µM*
Cc1nc(-c2cccc(NC(=O)c3ccc(-n4cccn4)cc3)c2)cs1	10µM*	-12%	u	-7%	4%[9.24 µM]	15µM*
CCOC(=O)c1c(NC(=O)Cn2c(C)nc3ccccc32)sc2c1CCC2	12µM*	-30%	-10%	-20%	-11%	21µM*
Cc1ccc(CNc2ccc([N+](=O)[O-])cc2C(N)=O)cc1	-21%	15%	20%	6%	17%	-24%
CCC(=O)N1CCc2cc(S(=O)(=O)NCCC(=O)N3CCN(c4ccccc4)CC3)ccc21	21µM*	4%	-4%	0%	-5%	u
Cc1cccc(-c2oc3ccc(-c4ccc5c(c4)OCO5)cc3c2C(=O)OCc2ccc(O)cc2)c1	u	8%	-4%	1%	-3%	16µM*
Cc1ccc(C(c2nnnn2C2CCCCC2)N(C)C2CCCCC2)cc1 (stereo not drawn)	23µM*	-9%	-6%	2%	4%	23µM*
Oc1ccc(Cl)cc1/C=C/c1ccc2cccc(O)c2n1	26µM*	-65%	u	21µM*	u	u
CNC(=S)NCCC(c1ccccc1)c1ccccc1	-34%	1%	-22%	-17%	-1%	-23%
Cn1c(=O)c2[nH]c(Cc3cccc4ccccc34)nc2n(C)c1=O	16µM*	0%	23%	2%	3%	u
Cn1c(=O)c2sccc2n2c(CCCC(=O)NCc3ccco3)nnc12	-5%	4%	4%	0%	1%	0%
